Data published in PubChem BioAssay (Tox21).
Results filed as inconclusive are left out. Unmarked numbers belong to inactive results. The source made the active and inactive calls. Calls come from the whole dose curve; as a rule, active = well fitted activation curve with a large enough effect in the signal ratio in the repeat runs (not every such curve was filed as active); inconclusive = weak or mixed curves, or effect the other way; inactive = no such curve, though single readings can be large or run the other way; the % refers to the signal ratio. Positions of bridges follow the written chain, without caps; N, C: chain ends. Non-standard residues stand in square brackets, D forms with d. Residues, ends and D or L forms follow the SMILES beside them. *: point of attachment. X1 = CC[C@@H](C)[C@@H](N)C1=N[C@H](C(=O)*)CS1; d(aIle) = CC[C@H](C)[C@@H](N)C(=O)O; dOrn = NCCC[C@@H](N)C(=O)O

Target: Peroxisome proliferator-activated receptor gamma (Homo sapiens) (UniProt P37231)
Test: qHTS assay to identify small molecule agonists of the peroxisome proliferator-activated receptor gamma (PPARg) signaling pathway (AID 743094)
Settings: HEK293H PPARg-UAS-bla, beta-lactamase FRET ratio, 17 h; series mostly up to 57 µM; activation: at the top concentration
Excerpt: U.S. Tox21 Program National Center for Advancing Translational Sciences [NCATS] NIH Chemical Genomics Center [NCGC] U.S. Environmental Protection Agency [EPA] National Institutes of Environmental Health Sciences [NIEHS] National Toxicology Program [NTP] U.S. Food and Drug Administration [FDA] Tox21 Assay Overview: The peroxisome proliferator-activated receptors (PPARs) are lipid-activated transcription factors of the nuclear receptor superfamily with three distinct subtypes namely PPAR alpha, PPAR delta (also called PPAR beta) and PPAR gamma (PPARg). All these subtypes heterodimerize with Retinoid X receptor (RXR) and these heterodimers regulate transcription of various genes. PPAR-gamma receptor (glitazone receptor) is involved in the regulation of glucose and lipid metabolism. To identify the compounds that activate PPAR-gamma signaling, GeneBLAzer PPAR gamma UAS-bla HEK293H cell line (Invitrogen, Carlsbad, CA, USA) containing a beta-lactamase reporter gene under control of the control of an upstream activator sequence (UAS) stably integrated into HEK293H cells was used to screen Tox21 compound library.
Tox21 Assay Protocol Summary: PPARg-bla cells were dispensed at 3000 cells/6uL/well in 1536-well black wall/clear bottom plates using a Multidrop Combi (Thermo Fisher Scientific, Waltham, MA) dispenser. After the assay plates were incubated at 37C and 5% CO2 for 5 h, 23 nL of compounds dissolved in DMSO, positive controls or DMSO only was transferred to the assay plate by a Pintool station (Kalypsys, San Diego, CA). The assay plates were incubated at 37C for 17 h. After 1 uL of LiveBLAzerTM B/G FRET substrate was added using a Bioraptr Flying Reagent Dispenser (FRD) workstation (Beckman Coulter, Indianapolis, IN, USA), the plates were incubated at room temperature for 1 h, and fluorescence intensity was measured by an Envision plate reader (PerkinElmer, Shelton, CT).
% is set by controls: 0 for no effect and ±100 for the full control effect; potency is the fitted concentration of half-maximal effect.

Chain of Peroxisome proliferator-activated receptor gamma (Homo sapiens) (P37231 whole entry, looked up): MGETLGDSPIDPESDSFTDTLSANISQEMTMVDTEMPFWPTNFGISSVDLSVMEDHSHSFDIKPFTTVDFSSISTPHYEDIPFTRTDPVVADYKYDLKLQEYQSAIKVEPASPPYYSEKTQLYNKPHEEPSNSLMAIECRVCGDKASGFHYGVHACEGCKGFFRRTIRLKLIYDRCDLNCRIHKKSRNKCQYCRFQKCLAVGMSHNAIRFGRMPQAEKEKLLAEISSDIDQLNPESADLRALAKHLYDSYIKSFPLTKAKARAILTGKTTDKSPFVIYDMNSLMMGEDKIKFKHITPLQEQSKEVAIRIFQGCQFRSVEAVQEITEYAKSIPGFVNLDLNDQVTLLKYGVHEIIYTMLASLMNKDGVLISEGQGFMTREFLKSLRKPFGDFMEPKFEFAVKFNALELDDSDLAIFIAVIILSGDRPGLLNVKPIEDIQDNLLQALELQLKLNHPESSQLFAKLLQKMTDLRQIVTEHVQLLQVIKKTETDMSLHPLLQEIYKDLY

First: CC(C)C[C@@H](NC(=O)[C@@H](O)[C@H](N)Cc1ccccc1)C(=O)O
Second: CCC(O)c1ccccc1 (stereo not given)
The “activation” value of the first is higher: 1.14% for the first, -4.36% for the second.

Going from `O=C(O)Cc1nn(Cc2ccc(Br)cc2F)c(=O)c2ccccc12` to `CCN(CC)CCn1c(=O)c(Cc2ccc(OC)cc2)nc2ccccc21`, the “activation” value rises from -0.0208% to 1.37%.

First: CC1=C(/C=C/C(C)=C/C=C/C(C)=C/C=C/C=C(C)/C=C/C=C(C)/C=C/C2=C(C)CCCC2(C)C)C(C)(C)CCC1
Second: CC12CCC(C1)C(C)(C)C2=O (stereo not given)
The “activation” value of the first is lower: -1.83% for the first, 0.17% for the second.

First: C[S+](C)CCC(N)C(=O)O (stereo not given)
Second: NCC(O)CC(=O)O (stereo not given)
The “activation” value of the first is higher: 0.935% for the first, 0.426% for the second.

Compared with `O=C(O)c1cc2cc(Cc3cccnc3)ccc2o1`, `N[C@@H](Cc1ccc(O)c(O)c1)C(=O)O` is higher in “activation” value: 1.36% for the first, 4.36% for the second.

Going from `C[C@@H]1O[C@@H](OC[C@H]2O[C@@H](Oc3c(-c4ccc(OCCO)c(OCCO)c4)oc4cc(OCCO)cc(O)c4c3=O)[C@H](O)[C@@H](O)[C@@H]2O)[C@H](O)[C@H](O)[C@H]1O` to `O=C(O)c1ccc(NC2OC[C@@H](O)[C@H](O)[C@H]2O)cc1` (stereo not given in full), the “activation” value rises from 1.28% to 3.49%.

Going from `c1ccc(-c2ccc(C(c3ccccc3)n3ccnc3)cc2)cc1` (stereo not given) to `N=C(N)c1ccc(/C=C/c2ccc(C(=N)N)cc2O)cc1`, the “activation” value falls from 2.75% to -1.04%.

Going from `O=C(O)[C@@H]1C[C@H](CP(=O)(O)O)CCN1` to `NC(=O)[C@H]1O[C@@H](O)[C@H](O)[C@@H](O)[C@@H]1O`, the “activation” value falls from -0.739% to -0.872%.

Going from `CCCCCCCCCCCCCCCCCCOCC(COP(=O)([O-])OCC[N+](C)(C)C)OC` (stereo not given) to `CCCCCCCC[N+](C)(C)CCCCCCCC`, the “activation” value falls from -0.609% to -8.66%.

Going from `NC(=S)NS(=O)(=O)c1ccc(N)cc1` to `Nc1nc(NC2CC2)c2ncn([C@@H]3C=C[C@@H](CO)C3)c2n1`, the “activation” value rises from -4.55% to 0.847%.

Going from `CNCC(=O)N[C@@H](CCCN=C(N)N)C(=O)N[C@H](C(=O)N[C@@H](Cc1ccc(O)cc1)C(=O)N[C@H](C(=O)N[C@@H](Cc1cnc[nH]1)C(=O)N1CCC[C@H]1C(=O)N[C@@H](C)C(=O)O)C(C)C)C(C)C` to `N[C@H](C(=O)O)[C@@H]1CC(Cl)=NO1`, the “activation” value falls from 3.6% to -9.4%.

In the case of `CCN1\C(=C/C=C/C=C/c2sc3ccccc3[n+]2CC)Sc2ccccc21`, the Potency is reported as “inactive”.
`CCCCC[C@H](O)/C=C/[C@@H]1[C@@H](C/C=C\CCCC(=O)O)[C@@H](O)C[C@H]1O` was tested, and the Potency was “inactive”.
`CCCOC(=O)c1ccc(O)cc1` was tested, and the Potency was “inactive”.
In the case of `CC(C)(Oc1ccc(C2CCCc3ccccc32)cc1)C(=O)O` (stereo not given), the Potency is reported as 2.39 µM (active).
With `Cc1cc(-c2ccc(N=Nc3ccc4c(S(=O)(=O)O)cc(S(=O)(=O)O)c(N)c4c3O)c(C)c2)ccc1N=Nc1ccc2c(S(=O)(=O)O)cc(S(=O)(=O)O)c(N)c2c1O` the Potency was “inactive”.
For `O=C(N[C@H](CO)[C@H](O)c1ccc([N+](=O)[O-])cc1)C(Cl)Cl`, the Potency was “inactive”.
`CC(C)(C)c1ccc2c(S(=O)(=O)O)c(C(C)(C)C)ccc2c1` was tested, and the Potency was 9.52 µM (active).
In the case of `CC[C@@H](C)[C@@H](N)C1=N[C@H](C(=O)N[C@@H](CC(C)C)C(=O)N[C@@H](CCC(=O)O)C(=O)N[C@@H](C(=O)N[C@@H]2CCCCNC(=O)[C@@H](CC(N)=O)NC(=O)[C@@H](CC(=O)O)NC(=O)[C@@H](Cc3cnc[nH]3)NC(=O)[C@@H](Cc3ccccc3)NC(=O)[C@@H]([C@H](C)CC)NC(=O)[C@@H](CCCN)NC2=O)[C@@H](C)CC)CS1` (X1-LE[d(aIle)][dK][dOrn][dI][dF][dH][dD][dN]; lactam 4-C), the Potency is reported as “inactive”.
With `C[N+](C)(C)CCOP(=O)(O)OP(=O)([O-])OC[C@H]1O[C@@H](n2ccc(N)nc2=O)[C@H](O)[C@@H]1O` the Potency was “inactive”.
`CC[C@H]1OC(=O)[C@H](C)C(=O)[C@H](C)[C@@H](O[C@@H]2O[C@H](C)C[C@H](N(C)C)[C@H]2O)[C@](C)(OC)C[C@@H](C)C(=O)[C@H](C)[C@H]2N(CCCCn3cnc(-c4cccnc4)c3)C(=O)O[C@]12C` was tested, and the Potency was “inactive”.
With `O=C(O)COc1ccc(C(=O)c2cccs2)c(Cl)c1Cl` the Potency was “inactive”.

Compared with `COC1[C@@H](O[C@@H]2O[C@H](C)[C@@H](O[C@H]3C[C@@](C)(O)[C@H](OC(=O)CC(C)C)[C@H](C)O3)[C@H](N(C)C)[C@H]2O)[C@@H](CC=O)C[C@@H](C)[C@@H](O)/C=C/C=C/C[C@@H](C)OC(=O)C[C@H]1OC(C)=O` (stereo not given in full), `CO[C@H]1C[C@H](O[C@H]2[C@H](C)[C@@H](O[C@@H]3O[C@H](C)C[C@H](N(C)C)[C@H]3O)[C@@H](C)C[C@]3(CO3)C(=O)[C@H](C)[C@@H](O)[C@@H](C)[C@@H](C)OC(=O)[C@@H]2C)O[C@@H](C)[C@@H]1O` is lower in “activation” value: 0.706% [at 26.2 µM] for the first, -2.67% [at 26.2 µM] for the second.

First: NC(=O)c1cc[n+](CC2=C(C(=O)O)N3C(=O)[C@@H](NC(=O)C(c4ccccc4)S(=O)(=O)[O-])[C@H]3SC2)cc1 (stereo not given in full)
Second: CC1(C)S[C@@H]2[C@H](NC(=O)[C@@H](NC(=O)N3CCNC3=O)c3ccccc3)C(=O)N2[C@H]1C(=O)O
The “activation” value of the first is lower: -0.532% [at 26.2 µM] for the first, 1.97% [at 26.2 µM] for the second.

First: CC(C)NCC1CCc2cc(CO)c([N+](=O)[O-])cc2N1 (stereo not given)
Second: CC(=O)Oc1cc(C(F)(F)F)ccc1C(=O)O
The “activation” value of the first is higher: -1.53% [at 26.2 µM] for the first, -1.83% [at 26.2 µM] for the second.

`NC(N)=NCC1COC2(CCCCC2)O1` (stereo not given) was tested, and the “activation” value was 2.54% [at 26.2 µM].
